High-throughput results from PubChem BioAssay.
Most compounds without a hit are left out; they make up all but 19% or so of the library.
TDP1 cell CPT: qHTS for Inhibitors of human tyrosyl-DNA phosphodiesterase 1 (TDP1): qHTS in cells in presence of CPT; chicken DT40 Tdp1-/-;hTDP1 cells + 20 nM CPT, ATP luminescence, 48 h; Potency, µM (top dose mostly 46.2 µM), most hits filed as inhibitors; hit rate 12% among 420,000; also: nearly all actives have a fitted effect of over 55% in size
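Cell growth measured by CellTiter-Glo luminescence after a minimum 48 h, 37 C compound exposure with 20 nM CPT in Tdp1-knockout DT40 cells stably expressing hTDP1, seeded 400/well; qHTS titration format.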
Gal4-VP16 FLuc: VP16 counterscreen qHTS for inhibitors of ROR gamma transcriptional activity | Drosophila S2 Gal4-VP16 UAS-luciferase, luminescence, 20 h | Potency, µM (doses to about 53.6 µM), most hits filed as inhibitors | hit rate 3.5% among 310,000 | AID 2546, 2010;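 also: Gal4-VP16 expression switched on by copper sulfate through the metallothionein promoter; nearly all actives have a fitted effect of over 50% in size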
TDP1 inh: qHTS Assay for Inhibitors of Tyrosyl-DNA Phosphodiesterase (TDP1) | Tyrosyl-DNA phosphodiesterase 1 (Homo sapiens), Q9NUW8 | recombinant TDP1, AlphaScreen DNA substrate cleavage | Potency, µM (titrated, usually from 130 µM), usual class: inhibitors | hit rate 0.28% among 350,000; also: nearly all actives have a fitted effect of over 40% in size
Target sequence (Q9NUW8 whole entry, looked up): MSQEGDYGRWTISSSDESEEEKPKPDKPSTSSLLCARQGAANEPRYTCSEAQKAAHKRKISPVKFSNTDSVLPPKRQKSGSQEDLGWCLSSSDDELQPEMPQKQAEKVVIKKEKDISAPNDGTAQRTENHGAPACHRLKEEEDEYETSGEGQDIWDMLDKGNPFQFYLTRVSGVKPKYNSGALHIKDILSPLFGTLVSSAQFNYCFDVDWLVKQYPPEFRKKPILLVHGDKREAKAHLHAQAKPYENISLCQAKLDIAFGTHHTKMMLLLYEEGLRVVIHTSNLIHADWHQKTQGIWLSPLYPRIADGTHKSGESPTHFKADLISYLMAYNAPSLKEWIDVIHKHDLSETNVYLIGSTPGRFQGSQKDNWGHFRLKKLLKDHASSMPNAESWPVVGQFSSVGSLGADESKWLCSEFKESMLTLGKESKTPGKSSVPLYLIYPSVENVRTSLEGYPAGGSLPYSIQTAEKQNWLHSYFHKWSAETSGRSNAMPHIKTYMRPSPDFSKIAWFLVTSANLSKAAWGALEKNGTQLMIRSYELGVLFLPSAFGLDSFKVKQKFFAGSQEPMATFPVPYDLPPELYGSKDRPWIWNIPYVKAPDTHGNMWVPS
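Compounds were preincubated with Tdp1 (1 nM final) for 15 min at room temperature before substrate (15 nM final) started a 5 min reaction; beads (10 ug/ml final) were then added for 10 min before AlphaScreen detection.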
DT40 TDP1 no CPT: qHTS for Inhibitors of human tyrosyl-DNA phosphodiesterase 1 (TDP1): qHTS in cells in absence of CPT; AID 686978, 2013; Potency, µM (top dose mostly 46.2 µM), actives largely listed as inhibitors; hit rate 15% among 420,000; DT40 Tdp1-/- hTDP1 cells, no CPT, ATP luminescence, 48 h; also: nearly all actives have a fitted effect of over 55% in size
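Chicken DT40 Tdp1-/- cells stably complemented with human TDP1 were seeded at 400 cells/well with DMSO in place of 20 nM camptothecin. After compound pinning, cells grew at least 48 hr at 37 °C; viability read by CellTiter-Glo luminescence.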
RORg inh: qHTS for inhibitors of ROR gamma transcriptional activity; Nuclear receptor ROR-gamma (Mus musculus), P51450; Drosophila S2 Gal4-RORgamma UAS-luciferase reporter, 20 h; Potency, µM (highest dose often 53.6 µM), usual class: inhibitors; hit rate 5.4% among 310,000; AID 2551, 2010; also: nearly all actives have a fitted effect of over 60% in size
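Drosophila S2 cells stably expressing Gal4-DBD/mouse RORγ fusion under metallothionein promoter plus UAS-luciferase; compound 1 h, then 700 uM CuSO4 induction for 20 h at ambient temperature; inhibition read as reduced luminescence.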
Each line names hits and unclear results; the compound was inactive in the other large screens. Calls follow the shape of the dose curve; as a rule, active = well fitted curve in the direction sought with a large enough effect; inconclusive = small, poorly fitted or top-dose-only effect, or another doubt; inactive = no such curve, though single readings can be large; an effect the other way counts as inactive or inconclusive.

CCCS(=O)(=O)c1nc(S(=O)(=O)c2ccc(C)cc2)c(NCC(C)C)s1	TDP1 cell CPT inconclusive, DT40 TDP1 no CPT 21µM (no result: Gal4-VP16 FLuc, RORg inh)
O=C(CSc1nc2ccccc2[nH]1)NC1CCS(=O)(=O)C1 (centres undefined)	none
Cc1ccc(C)c(CN2C(=O)c3ccccc3S(=O)c3ccc(C(=O)N4CCN(c5ccccc5F)CC4)cc32)c1 (centres undefined)	TDP1 cell CPT 5.8µM, DT40 TDP1 no CPT 1.8µM (no result: Gal4-VP16 FLuc, RORg inh)
CC1CCCN(C(=O)Cn2nnc(-c3ccc(S(C)(=O)=O)cc3)n2)C1 (centres undefined)	none
O=C(NC(NC(=S)Nc1c(Cl)cccc1Cl)C(Cl)(Cl)Cl)c1cccc([N+](=O)[O-])c1 (centres undefined)	TDP1 cell CPT 21µM, Gal4-VP16 FLuc 8.9µM, DT40 TDP1 no CPT 12µM, RORg inh inconclusive
CCCN1C(=O)c2ccccc2NC1c1ccc(Cl)c(Cl)c1 (centres undefined)	TDP1 cell CPT inconclusive, DT40 TDP1 no CPT inconclusive (no result: TDP1 inh)
c1ccc2c(c1)CN1C(=N2)COc2ccccc2C1c1nc2ccccc2[nH]1 (centres undefined)	TDP1 cell CPT inconclusive (no result: Gal4-VP16 FLuc, TDP1 inh, RORg inh)
CCCCCCNC(=O)O[C@H]1Cn2c(=O)ccc(=O)n2[C@@H]2CN(S(=O)(=O)c3ccc(C)cc3)C[C@]12O	TDP1 cell CPT 4.6µM, DT40 TDP1 no CPT 3.7µM (no result: Gal4-VP16 FLuc, TDP1 inh, RORg inh)
CN1CCN(c2ccc(S(=O)(=O)N3CCCCC3)cc2NC(=O)CCc2ccccc2)CC1	none (no result: Gal4-VP16 FLuc, RORg inh)
CCOc1ccc(CCNC(=O)COC(=O)Cn2cnc3c2c(=O)n(C)c(=O)n3C)cc1OCC	none (no result: Gal4-VP16 FLuc, RORg inh)
NCCc1nnc(SCc2ccc(Cl)cc2)o1	none (no result: Gal4-VP16 FLuc, RORg inh)
COC(=O)c1ccccc1NC(=S)NC(NC(=O)c1ccco1)C(Cl)(Cl)Cl (centres undefined)	RORg inh 7.9µM
COC(=O)c1[nH]c2c(c1C)C(=O)CC(c1ccc(OC)c(OC)c1)C2 (centres undefined)	TDP1 cell CPT inconclusive (no result: TDP1 inh)
COc1ccccc1NS(=O)(=O)c1cccc(C(=O)NCC(c2cccs2)N(C)C)c1 (centres undefined)	TDP1 cell CPT inconclusive (no result: Gal4-VP16 FLuc, TDP1 inh, RORg inh)
CC(C)Cc1cc(C(=O)O)n[nH]1	none
O=C(NCc1ccccn1)c1ccc([N+](=O)[O-])cc1	none
Cc1ccc(Cl)c(NC(=O)COC(=O)c2ccccc2C(=O)c2ccc(Cl)c([N+](=O)[O-])c2)c1Cl	DT40 TDP1 no CPT 10µM, RORg inh inconclusive
Nc1c(N(CCC2=CCCCC2)C(=O)Cc2ccc(F)cc2)c(=O)[nH]c(=O)n1Cc1ccccc1	TDP1 cell CPT inconclusive, DT40 TDP1 no CPT inconclusive (no result: Gal4-VP16 FLuc, RORg inh)
O=C(CC1(O)C(=O)N(CCc2ccccc2)c2ccccc21)c1ccco1 (centres undefined)	TDP1 cell CPT 5.8µM, DT40 TDP1 no CPT 2.9µM
CN(C)c1ccc(NC(=O)c2sc(SCC(=O)Nc3nccs3)nc2N)cc1	TDP1 cell CPT inconclusive, DT40 TDP1 no CPT 16µM, RORg inh inconclusive
Cc1nc(Nc2ccccc2)sc1-c1ccccc1	TDP1 cell CPT inconclusive, Gal4-VP16 FLuc 11.2µM, DT40 TDP1 no CPT inconclusive, RORg inh 11.2µM
C=CCSC1=N/C(=C\c2sccc2C)C(=O)S1	Gal4-VP16 FLuc inconclusive
Cc1ccc(N=C2NC(=O)/C(=C\c3cccs3)S2)cc1C	TDP1 cell CPT inconclusive, DT40 TDP1 no CPT inconclusive
Cc1ccn2c(NC(=O)C(C)(C)Oc3ccc(Cl)cc3)c(-c3cccs3)nc2c1	TDP1 cell CPT inconclusive, DT40 TDP1 no CPT 18.4µM
CCOC(=O)c1cnc2c(C)c(Cl)ccc2c1NCCc1ccc(OC)c(OC)c1	TDP1 cell CPT inconclusive, DT40 TDP1 no CPT 16µM (no result: Gal4-VP16 FLuc, TDP1 inh, RORg inh)
Cc1cccc(C)c1NC(=O)COC(=O)c1c2c(nc3ccccc13)/C(=C\c1ccc3c(c1)OCO3)CCC2	TDP1 cell CPT inconclusive, DT40 TDP1 no CPT 18µM
O=C(C[n+]1cc(-c2ccccc2)n2c1CCC2)N1c2ccccc2Sc2ccccc21	TDP1 cell CPT 5.2µM, DT40 TDP1 no CPT 2.6µM
NC(=O)c1ccsc1NC(=O)COC(=O)c1ccccc1F	none (no result: Gal4-VP16 FLuc, RORg inh)
COc1cccc(C2CC(=O)Nc3cc4c(cc32)CCC4)c1 (centres undefined)	TDP1 cell CPT 4.1µM, Gal4-VP16 FLuc 13µM, DT40 TDP1 no CPT 2.6µM, RORg inh inconclusive
COc1cc(C(=O)C(=O)N2CCC(Cc3ccccc3)CC2)cc2ccccc12	TDP1 cell CPT 16.4µM, DT40 TDP1 no CPT 23.1µM (no result: Gal4-VP16 FLuc, TDP1 inh, RORg inh)
COc1cccc(-c2nnc3sc(-c4ccccc4)nn23)c1	TDP1 cell CPT inconclusive, DT40 TDP1 no CPT 23µM
